Where “and” joins values, the source holds several entries; their conditions need not be identical. Equal values may be shown once. Records with an inconclusive call do not appear. A call without a number means that no potency is given here. More than one record can exist for a structure, and the calls need not agree. Calls of active or inactive are those of the source. Unless noted, the call rests on the fitted dose curve; in most records, active means well fitted curve in the direction sought with a large enough effect in the repeat runs; inconclusive means weak or mixed curves; inactive means no such curve, though single readings can be large; an effect the other way counts as inactive or inconclusive.
Key:
[1] = qHTS assay to identify small molecule antagonists of the retinoid acid receptor (RAR) signaling pathway - cell viability counter screen (AID 1159551); further: nearly all actives have a fitted effect of over 35% in size
In short: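 Viability of C3RL4 cells is quantified from ATP by luminescence after 6 h treatment at 37 C with compounds and 1 uM retinol.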

[2] = qHTS assay to identify small molecule antagonists of the retinoic acid receptor (RAR) signaling pathway (AID 1159552; further: nearly all actives have a fitted effect of over 50% in size; further: potency means the concentration at half of the fitted maximal effect)
In short: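 Luminescent RARE reporter read-out in C3RL4 cells: 6 hr co-treatment at 37 C of test compounds with retinol at 1 uM final. Cells plated overnight beforehand; luciferase reagent incubated 30 min at room temperature before reading.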

[3] = qHTS assay to identify small molecule agonists of the retinoic acid receptor (RAR) signaling pathway (AID 1159553)
In short: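 Compounds dissolved in DMSO were pinned onto C3RL4 cells seeded the previous day, and plates were held 6 hr at 37 C. RARE-driven luciferase output was then read by luminescence.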

[4] = qHTS assay to identify small molecule antagonists of the estrogen related receptor (ERR) signaling pathway from Tox21 library - cell viability counter screen (AID 1224834); further: nearly all actives have a fitted effect of over 30% in size; further: potency means the concentration at half of the fitted maximal effect
In short: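 In this quantitative HTS format, ERR cells receive compounds in DMSO and are incubated for 17.5 h at 37 C. Live-cell protease activity is then detected with CellTiter-Fluor.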

[5] = biological target: Luciferin 4-monooxygenase (Photinus pyralis) (UniProt P08659); assay: qHTS assay to identify small molecule inhibitors of firefly luciferase (AID 1224835); further: nearly all actives have a fitted effect of over 25% in size; further: potency means the concentration at half of the fitted maximal effect
In short: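 Quantitative HTS format; KM concentrations of both substrates. Purified P. pyralis FLuc activity quantified from luminescence images.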

[6] = qHTS assay to identify small molecule agonists of the constitutive androstane receptor (CAR) signaling pathway - cell viability counter screen (AID 1224836); further: nearly all actives have a fitted effect of over 45% in size; further: potency means the concentration at half of the fitted maximal effect
In short: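 Cell viability multiplexed with the CAR agonist screen: CellTiter-Fluor fluorescence after 23 hr at 37 C. HepG2-CYP2B6-hCAR cells got compounds at 15 concentrations with PK11195 at 0.75 uM final.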

[7] = qHTS assay to identify small molecule antagonists of the constitutive androstane receptor (CAR) signaling pathway - cell viability counter screen (AID 1224837); further: nearly all actives have a fitted effect of over 45% in size; further: potency means the concentration at half of the fitted maximal effect
In short: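 In quantitative HTS format, compounds at 15 concentrations were applied to HepG2 cells double-transfected with hCAR and CYP2B6-2.2kb under 50 nM CITCO stimulation; live-cell protease activity was read after 23 hr via CellTiter-Fluor.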

[8] = biological target: Nuclear receptor subfamily 1 group I member 3 (Homo sapiens) (UniProt Q14994); assay: qHTS assay to identify small molecule agonists of the constitutive androstane receptor (CAR) signaling pathway (AID 1224839); further: nearly all actives have a fitted effect of over 15% in size; further: potency means the concentration at half of the fitted maximal effect
In short: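 Luminescent ONE-Glo read-out after 24 hr, 37 C exposure of double-stable HepG2-CYP2B6-hCAR reporter cells to a 15-point compound series, in the presence of 0.75 uM PK11195 (final).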

[9] = qHTS assay to identify small molecule antagonists of the estrogen related receptor signaling pathway with the pleiotropic PPARgamma coactivator (PGC) from Tox21 10K library - cell viability counter screen (AID 1224840; active means well fitted cell-killing curve with a large enough effect in the repeat runs, not every such curve was filed as active; further: nearly all actives have a fitted effect of over 40% in size; further: potency means the concentration at half of the fitted maximal effect)
In short: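 Viability counter screen, PGC/ERR cells: 17.5 h compound exposure at 37 C, CellTiter-Fluor fluorescence endpoint.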

[10] = qHTS assay to identify small molecule agonists of the hypoxia (HIF-1) signaling pathway - cell viability counter screen (AID 1224844; calls by dose curve; further: nearly all actives have a fitted effect of over 50% in size; further: potency means the concentration at half of the fitted maximal effect)
In short: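 Same wells as the HIF-1 reporter screen; ME-180 cells carrying HRE-bla, 17 hr treatment at 37C; CellTiter-Glo luminescence read after 30 min at room temperature.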

[11] = biological target: Nuclear receptor subfamily 1 group I member 3 (Homo sapiens) (UniProt Q14994); assay: qHTS assay to identify small molecule antagonists of the constitutive androstane receptor (CAR) signaling pathway (AID 1224838); further: nearly all actives have a fitted effect of over 40% in size; further: potency means the concentration at half of the fitted maximal effect
In short: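 CITCO-stimulated (50 nM final) HepG2 cells stably transfected with hCAR and CYP2B6-2.2kb luciferase were exposed to compounds at 15 concentrations for 24 h at 37 C/5% CO2. A luciferase reagent was added and luminescence recorded after 30 min.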

[12] = qHTS assay to identify small molecule antagonists of the estrogen related receptor signaling pathway with the pleiotropic PPARgamma coactivator (PGC) from Tox21 10K library (AID 1224841; call rule not given here; further: actives are mostly falling curves and most rising ones were filed inactive; nearly all actives have a fitted effect of over 50% in size; further: potency means the concentration at half of the fitted maximal effect)
In short: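 In the PGC/ERR line, DMSO solutions of test chemicals are pin-delivered to 2,000 cells/well six hours after dispensing. Following eighteen hours' incubation, One-Glo reagent is added and luminescence recorded.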

[13] = biological target: Thyrotropin receptor (Homo sapiens) (UniProt P16473); assay: qHTS assay to identify small molecule agonists of the thyroid stimulating hormone receptor (TSHR) signaling pathway (AID 1224843; calls by dose curve; further: nearly all actives have a fitted effect of over 45% in size)
In short: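 Compounds are titrated over 15 concentrations, in triplicate, onto TSHR-HEK293 cells seeded at 800/well. Plates sit 30 min at room temperature before cAMP-d2 and anti-cAMP cryptate are added; signal is read after a further hour.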

[14] = qHTS assay to identify small molecule agonists of the estrogen related receptor signaling pathway with the pleiotropic PPARgamma coactivator (PGC) from Tox21 10K library (AID 1224842); further: nearly all actives have a fitted effect of over 15% in size
In short: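 PGC/ERR reporter cells (NTP line) were seeded 2,000 per well, rested 6 h at 37 C/5% CO2, then pin-dosed with compounds in DMSO for 18 h at 37 C; luciferase read by One-Glo luminescence after 30 min at room temperature.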

Sequence of Thyrotropin receptor (Homo sapiens) (P16473 whole entry, looked up): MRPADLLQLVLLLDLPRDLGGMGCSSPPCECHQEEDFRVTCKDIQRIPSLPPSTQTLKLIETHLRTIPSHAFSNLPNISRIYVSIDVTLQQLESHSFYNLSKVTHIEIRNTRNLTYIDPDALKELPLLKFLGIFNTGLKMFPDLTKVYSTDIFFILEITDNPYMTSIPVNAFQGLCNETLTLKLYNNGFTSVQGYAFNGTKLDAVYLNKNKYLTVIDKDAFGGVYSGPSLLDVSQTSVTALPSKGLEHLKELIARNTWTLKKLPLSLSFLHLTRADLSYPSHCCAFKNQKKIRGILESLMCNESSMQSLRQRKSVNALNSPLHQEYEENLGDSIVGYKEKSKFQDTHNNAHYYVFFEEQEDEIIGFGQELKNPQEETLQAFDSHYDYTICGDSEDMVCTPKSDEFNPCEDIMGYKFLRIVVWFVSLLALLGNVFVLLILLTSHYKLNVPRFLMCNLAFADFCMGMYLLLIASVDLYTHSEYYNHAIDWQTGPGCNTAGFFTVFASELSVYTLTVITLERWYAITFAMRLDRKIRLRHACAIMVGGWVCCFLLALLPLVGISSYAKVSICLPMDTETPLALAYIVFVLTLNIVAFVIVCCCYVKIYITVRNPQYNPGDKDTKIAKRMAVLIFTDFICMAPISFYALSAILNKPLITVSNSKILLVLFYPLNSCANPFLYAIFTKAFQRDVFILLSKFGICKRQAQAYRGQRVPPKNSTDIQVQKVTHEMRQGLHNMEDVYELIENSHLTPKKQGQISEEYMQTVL
Sequence of Nuclear receptor subfamily 1 group I member 3 (Homo sapiens) (Q14994 whole entry, looked up): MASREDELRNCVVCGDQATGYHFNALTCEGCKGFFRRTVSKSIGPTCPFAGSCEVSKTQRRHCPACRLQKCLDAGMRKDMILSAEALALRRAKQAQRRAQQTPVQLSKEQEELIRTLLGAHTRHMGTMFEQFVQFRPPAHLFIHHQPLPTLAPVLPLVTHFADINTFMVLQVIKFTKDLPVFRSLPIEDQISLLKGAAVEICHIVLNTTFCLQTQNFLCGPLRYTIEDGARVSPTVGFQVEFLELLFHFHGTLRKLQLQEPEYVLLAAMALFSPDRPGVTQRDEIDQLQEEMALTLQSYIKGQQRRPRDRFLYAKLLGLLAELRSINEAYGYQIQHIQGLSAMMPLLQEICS
Sequence of Luciferin 4-monooxygenase (Photinus pyralis) (P08659 whole entry, looked up): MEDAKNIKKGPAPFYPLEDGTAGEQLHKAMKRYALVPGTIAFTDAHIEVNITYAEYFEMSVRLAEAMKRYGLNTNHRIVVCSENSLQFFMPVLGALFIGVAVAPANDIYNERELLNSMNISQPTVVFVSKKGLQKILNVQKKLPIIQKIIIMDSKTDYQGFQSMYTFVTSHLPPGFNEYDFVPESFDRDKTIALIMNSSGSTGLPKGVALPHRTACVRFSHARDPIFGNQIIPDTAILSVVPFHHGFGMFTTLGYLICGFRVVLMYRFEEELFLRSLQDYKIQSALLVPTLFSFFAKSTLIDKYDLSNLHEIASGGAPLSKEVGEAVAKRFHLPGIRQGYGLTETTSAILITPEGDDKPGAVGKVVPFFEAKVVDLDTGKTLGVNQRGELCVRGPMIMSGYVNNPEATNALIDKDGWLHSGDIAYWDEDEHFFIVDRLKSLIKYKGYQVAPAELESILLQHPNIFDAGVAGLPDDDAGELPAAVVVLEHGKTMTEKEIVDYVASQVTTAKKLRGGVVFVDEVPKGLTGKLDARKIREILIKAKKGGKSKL

| Structure (SMILES) | Potency [1] | Potency [2] | Potency [3] | Potency [4] | Potency [5] | Potency [6] | Potency [7] | Potency [8] | Potency [9] | Potency [10] | Potency [11] | Potency [12] | Potency [13] | Potency [14] |
| --- | --- | --- | --- | --- | --- | --- | --- | --- | --- | --- | --- | --- | --- | --- |
| CCC1(c2cnc[nH]2)Cc2ccccc2C1 | inactive | inactive | inactive | inactive | inactive | inactive | inactive | inactive | inactive | inactive | – | – | – | – |
| O=C(c1ccccc1)c1cc(Cl)ccc1O | inactive | inactive | inactive | inactive | inactive | inactive | inactive | – | inactive | inactive | inactive | inactive | – | – |
| CCCCCCCCCCCC(=O)N(CC)CC | inactive | inactive | inactive | inactive | inactive | – | inactive | 54.5 µM (active) | inactive | – | inactive | – | inactive | – |
| CC(C)(c1cc(Br)c(O)c(Br)c1)c1cc(Br)c(O)c(Br)c1 | inactive | inactive | inactive | inactive | 79.4 µM (active) and inactive | inactive | inactive | inactive | inactive | 54.8 µM (active) and 48.9 µM (active) | inactive | inactive | inactive | – |
| O=C1OC(=O)c2cccc3cccc1c23 | inactive | inactive | inactive | inactive | inactive | – | inactive | inactive | inactive | inactive | inactive | inactive | – | inactive |
| CCCCCCCC/C=C\CCCCCCCC(=O)OCCOC(=O)CCCCCCC/C=C\CCCCCCCC | inactive | inactive | inactive | inactive | inactive | inactive | inactive | inactive | inactive | inactive | inactive | – | inactive | – |
| NCCCCCCNCCCCCCN | inactive | inactive | inactive | inactive | inactive | inactive | inactive | inactive | inactive | inactive | inactive | inactive | – | – |
| C/C=C/C(=O)Oc1c(CCCCCC(C)C)cc([N+](=O)[O-])cc1[N+](=O)[O-] | inactive | 17.2 µM (active) | inactive | 24.3 µM (active) | inactive | 19.3 µM (active) | 21.7 µM (active) | – | 27.3 µM (active) | 17.4 µM (active) | 30.6 µM (active) | 6.86 µM (active) | inactive | inactive |
| CNC(=O)c1cc(Oc2ccc(NC(=O)Nc3ccc(Cl)c(C(F)(F)F)c3)cc2)ccn1 | inactive | 29.8 µM (active) | inactive | 26.6 µM (active) | inactive | – | – | – | – | inactive | – | – | inactive | inactive |
